The supplement of paper PMC4723716
± gives the uncertainty stated by the source. In all, about 9,900 compounds were measured (“viability index relative to DMSO control”: median about 1, lowest 2% from about 0.85 on). This is one part of a sample in which the lowest values are shown more often than they occur.

Test system: Plasmodium falciparum NF54 stage V gametocytes
Assay: viability index relative to DMSO control (fraction); higher = less gametocyte killing
Details: 2.5 µM, incubation time: 72 h
In short: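 P. falciparum NF54 stage V gametocytes (serum-free medium, 0.75% gametocytemia, 1.25% hematocrit) were exposed to compound at 2.5 µM for 72 hr at 37°C under low oxygen, then stained with MitoTracker Red CMXRos and saponin for one to two hours. Red particles of 20–70 µm2 in one field per well were counted, and the viability index is that count scaled to the plate mean of solvent-only wells.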

[1] = library set: Broad Institute DOS

Structure (SMILES)	viability index [1]	viability index (library set: Broad Institute Blood Stage)
O=C(c1ccc2c(c1)OCO2)N1C[C@@H]2N[C@H](C1)[C@@H]2c1ccc(-c2cncnc2)cc1	1.08 ± 0.035	–
COc1ccc2c3c([nH]c2c1)[C@H](CO)N(C[C@]31CCN(CC1)C(=O)Cc1cccnc1)S(=O)(=O)c1ccc(C)cc1	0.75 ± 0.079	–
O=C(C[C@@H]1CC[C@H](NC(=O)C2CC2)[C@H](CO)O1)Nc1ccccc1	0.916 ± 0.036	–
Cc1ccc(S(=O)(=O)N(C)C[C@H]2Oc3cc(C#CC4CCCC4)ccc3S(=O)(=O)N([C@@H](C)CO)C[C@@H]2C)cc1	0.705 ± 0.12	–
CN(C[C@H]1[C@@H](c2ccc(C3=CCCC3)cc2)[C@@H](CO)N1CCC(F)(F)F)S(C)(=O)=O	1.02 ± 0.046	–
CCCN1[C@H](CO)[C@H](c2ccc(C#Cc3ccccc3)cc2)[C@@H]1CNC1CCCC1	0.914 ± 0.021	–
COc1ccc(S(=O)(=O)N(C)C[C@H]2Oc3c(NC(=O)Nc4cccc5ccccc45)cccc3C(=O)N([C@@H](C)CO)C[C@H]2C)cc1	–	0.767 ± 0.035
CCCNC(=O)N1C[C@@H](O)COC[C@H]2O[C@@H](CC(=O)OC)CC[C@@H]21	1.14 ± 0.053	–
CCc1nc(N2[C@H](C#N)[C@@H](c3ccccc3-c3ccccc3C)[C@@H]2CO)sc1C	1.07 ± 0.088	–
Cc1ccccc1-c1ccc([C@H]2[C@H]3CN(S(C)(=O)=O)CC(=O)N3[C@H]2CO)cc1	0.975 ± 0.047	–
CCC(=O)N1[C@H](CO)[C@@H]2c3ccccc3N(C(=O)c3cnccn3)C[C@@H]21	0.908 ± 0.3	–
Cc1cccc(S(=O)(=O)N2CC[C@@H]3[C@H]2c2cc(-c4ccccc4F)ccc2N[C@@H]3CO)c1	0.926 ± 0.08	–
Cc1ccccc1-c1ccc([C@@H]2[C@@H]3CN(Cc4cocn4)C[C@H]2N3)cc1	0.949 ± 0.05	–
COc1ccc2c3c([C@H](CO)N(C[C@]33CCN(CC3)C(=O)c3ccccc3)C(=O)c3ccccc3)n(C)c2c1	0.979 ± 0.13	–
CN1CCN(C(=O)c2cc3c(c(-c4cccc(C5=CCCC5)c4)n2)[C@@H](CCO)N([S@](=O)C(C)(C)C)C3)CC1	0.991 ± 0.024	–
O=C(Cc1cccnc1)N1CC(=O)N2[C@H](CO)[C@H](c3ccc(C#CC4CCCCC4)cc3)[C@H]2C1	0.801 ± 0.073	–
C[C@@H]1CN([C@@H](C)CO)C(=O)c2ccccc2-c2ccccc2CO[C@H]1CN(C)Cc1ccccc1C(F)(F)F	0.883 ± 0.044	–
OC[C@@H]1[C@H](c2ccc(-c3ccc(F)cc3)cc2)[C@@H](CNC2CCCC2)N1CCC(F)(F)F	0.557 ± 0.096	–

Structure (SMILES)	viability index [1]	viability index (library set: Broad Institute Blood Stage)
Cc1noc(C)c1S(=O)(=O)N(C)C[C@H]1OCc2ccccc2-c2c(n(C)c3ccccc23)C(=O)N([C@H](C)CO)C[C@H]1C	0.948 ± 0.025	–
O=C(Cc1cccnc1)N1CC(=O)N2[C@@H](CO)[C@H](c3ccc(/C=C/c4ccccc4)cc3)[C@@H]2C1	1.015 ± 0.0057	–
COc1ccc2c3c([nH]c2c1)[C@@H](CO)N(C[C@]31CN(C1)C(=O)Cc1cccnc1)S(C)(=O)=O	1.06 ± 0.048	–
O=C(Cc1cccnc1)N1CC(=O)N2[C@H](CO)[C@@H](c3ccc(C4=CCCCC4)cc3)[C@H]2C1	0.9507 ± 0.0051	–
C[C@@H]1CCCCO[C@@H](CN(C)S(=O)(=O)c2ccc(F)cc2)[C@H](C)CN([C@@H](C)CO)C(=O)c2cc(N(C)C)ccc2O1	1.05 ± 0.092	–
C[C@@H]1C/C=C/C[C@@H](c2cccc(Cl)c2)NC(=O)[C@@H](Cc2ccccc2)N(C)C(=O)c2ccccc2O1.C[C@@H]1C/C=C\C[C@@H](c2cccc(Cl)c2)NC(=O)[C@@H](Cc2ccccc2)N(C)C(=O)c2ccccc2O1	0.812 ± 0.044	–
CCCC#Cc1cnc2c(c1)C(=O)N([C@@H](C)CO)C[C@@H](C)[C@@H](CN(C)C(=O)Nc1cc(F)ccc1F)O2	1.02 ± 0.012	–
C[C@H]1CCCCO[C@H](CN(C)C(=O)Nc2ccc(C(F)(F)F)cc2)[C@@H](C)CN([C@@H](C)CO)C(=O)c2cc(NS(=O)(=O)c3cn(C)cn3)ccc2O1	1.01 ± 0.013	–
COc1ccc(S(=O)(=O)Nc2ccc3c(c2)C(=O)N([C@H](C)CO)C[C@H](C)[C@@H](CN(C)S(=O)(=O)c2ccc(Cl)cc2)OCCCC[C@H](C)O3)cc1	0.886 ± 0.03	–
COc1ccccc1CN1CC[C@@H]2[C@H](CO)Nc3ccc(-c4cccc(C(=O)N(C)C)c4)cc3[C@@H]21	0.841 ± 0.072	–
Cc1ccc(S(=O)(=O)N(C)C[C@H]2Oc3cc(C#CC4CCCC4)ccc3S(=O)(=O)N([C@H](C)CO)C[C@H]2C)cc1	0.8771 ± 0.0037	–
CCS(=O)(=O)Nc1ccc2c(c1)C(=O)N(C)[C@@H]1CC[C@H](CC(=O)N[C@@H]3CCN(Cc4ccccc4)C3)O[C@@H]1CO2	1.05 ± 0.04	–
COc1ccc2c3c([nH]c2c1)[C@H](CO)N(C[C@]31CN(C1)C(=O)Cc1cccnc1)S(C)(=O)=O	1.08 ± 0.04	–
C[C@H]1CN([C@@H](C)CO)C(=O)c2cccc(NC(=O)c3cnccn3)c2O[C@H]1CN(C)C(=O)NC1CCCCC1	1.01 ± 0.033	–
O=C(Nc1ccccc1F)N1CCCCN2[C@H](CO)[C@@H](c3ccc(/C=C/c4ccccc4)cc3)[C@H]2C1	0.859 ± 0.037	–
O=C(Nc1ccccc1F)N1CCCCN2[C@H](CO)[C@@H](c3ccc(/C=C/c4ccccc4)cc3)[C@@H]2C1	0.961 ± 0.019	–
O=C(C[C@H]1CC[C@H]2[C@@H](COC[C@H](O)CN2Cc2nccs2)O1)N1CCC(Cc2ccccc2)CC1	1.03 ± 0.078	–
